# Screening results: PubChem BioAssay, several laboratories
# Compounds with a hit are over-represented: about 1.4% of the library has one in this group of screens.
# DUSP3 inh = blocks human VHR1 dual specificity phosphatase | P51452 | recombinant VHR phosphatase, pNPP absorbance | inhibition, % at 13.3 µM | 0.52% of 290,000 active; in the data active = inhibition above about 50%
# Target sequence (P51452 whole entry, looked up): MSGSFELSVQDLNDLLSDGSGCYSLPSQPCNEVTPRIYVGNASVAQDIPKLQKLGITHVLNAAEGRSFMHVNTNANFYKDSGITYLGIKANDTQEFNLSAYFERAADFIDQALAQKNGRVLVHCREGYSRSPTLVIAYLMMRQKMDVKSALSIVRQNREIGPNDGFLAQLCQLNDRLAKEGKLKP
# 3CLpro inhibitor = SARS-CoV 3CLpro protease inhibition | P0C6X7 | 0.14% of 290,000 active | inhibition, % at 6 µM | recombinant SARS-CoV 3CLpro, quenched FRET peptide cleavage; in the data active = inhibition above about 12%
# BJeLR viability = kills HRASV12-expressing BJeLR cells; AID 1554; 0.17% of 300,000 active; BJeLR (HRASV12) viability, CellTiter-Glo ATP luminescence, 48 h; inhibition, % (concentration not given with the values); in the data active = inhibition above about 50%
# RN4220 kill = kills Staphylococcus aureus RN4220. S. aureus RN4220 growth, OD600, 16 h. inhibition, % (test concentration not listed). 0.33% of 330,000 active; in the data active = inhibition above about 85%;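 note: plate controls were untreated cells for no effect and reference antibiotic for full effect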
# PrPC TRFRET = inhibitors of human cell surface prion protein PrPC. AID 720596. TR-FRET read-out. P04156. inhibition, % at 13.8 µM. 0.43% of 370,000 active; in the data active = inhibition above about 24%; note: 0% = median of the test wells and 100% = reference compound wells
# Sa ugtP lethal = growth inhibition of S. aureus ugtP deletion strain; growth inhibition, % (no concentration beside the values); 0.54% of 330,000 active; S. aureus RN4220 ugtP deletion, OD600 growth, 16 h; in the data active = growth inhibition above about 68%;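 note: plate controls were untreated wells for no effect and antibiotic for full effect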
# PrPC confirm = confirmation of inhibitors of cell surface human prion protein; shares compounds with PrPC TRFRET; cell surface PrPC level, TR-FRET; inhibition, % at 13.8 µM; 65% of 1,500 active; AID 743200; in the data active = inhibition above about 25%
# LD9 tox = LD9 cell cytotoxicity, PrPc inhibitor counter-screen; LD9 cells cytotoxicity, luminescence viability; 29% of 1,500 active; inhibition, % at 13.8 µM; AID 743201; shares compounds with PrPC TRFRET; in the data active = inhibition above about 9.5%
# * hit, by the source's call; / = not tested or not shown.
SMILES,DUSP3 inh,3CLpro inhibitor,BJeLR viability,RN4220 kill,PrPC TRFRET,Sa ugtP lethal,PrPC confirm,LD9 tox
CCCCc1c(-c2ccc(F)cc2F)ncn1CCc1ccccc1OC,/,/,/,/,3,/,/,/
CC1CCC/C=C/C2CC(O)CC2C(O)/C=C/C(=O)O1 (centres undefined),20,5,36,/,89*,/,95*,7
CC(C)N1CCc2c(sc(NC(=O)c3ccc(S(=O)(=O)N4CCCCC4C)cc3)c2C(N)=O)C1 (centres undefined),18,-2,14,4,43*,0,-3,7
COc1ccccc1CNC(=O)C1Cc2cc(S(=O)(=O)N3CCCC3)ccc2N1C(C)=O (centres undefined),8,-6,-16,-2,3,-5,/,/
CCc1nonc1NC(=O)c1oc2cc(Br)ccc2c1C,-4,3,5,1,28*,-7,91*,-5
COC(=O)C1=C(c2cccc(C#N)c2)CC2CCC1N2C(=O)N1CCCC1 (centres undefined),/,/,/,4,/,3,/,/
CCOC(=O)CSc1nc(COc2ccccc2)nc2ccccc12,18,-2,-4,4,59*,6,60*,8
CCOC(=O)C1C2COc3ccc(OC)cc3C2N2C(=O)CN(CCc3c[nH]c4ccccc34)C(=O)[C@@]12C (some centres undefined),/,/,/,9,/,11,/,/
CC1CC1C(=O)Nc1nc(-c2cccs2)c(-c2cccs2)s1 (centres undefined),-19,-1,-5,/,25*,/,12,-3
COc1ccc(C=NNC(=O)C(=CNc2nccc(C)n2)NC(=O)c2ccccc2)cc1,/,/,/,3,/,-5,/,/
O=C(COc1cccc2c1CCN(Cc1ccccc1)C2=O)N1CCCCC1,15,-1,-4,5,29*,3,18,-3
Cc1cc(NC(=O)Cn2ccsc2=N)c([N+](=O)[O-])cc1C,16,-1,-1,5,-3,18,/,/
Cc1cc2ccccc2n1CCNC(=O)C1CC1,33,-4,-2,19,28*,16,7,-2
C#CCOCCOCCOCCNc1nc(N2CCN(C(=O)Cn3cc(CCCCN)nn3)CC2)nc(N2CCN(C(=O)C(C(C)CC)n3cc(CCCCN)nn3)CC2)n1 (centres undefined),/,/,/,3,/,3,/,/
C#CCOCCOCCOCCNc1nc(N2CCN(C(=O)C(CCCCN)n3cc(CN)nn3)CC2)nc(N2CCN(C(=O)C(CCC(=O)O)n3cc(C(N)CCCCN)nn3)CC2)n1 (centres undefined),/,/,/,2,/,0,/,/
COC(=O)C1=C(C)N(Cc2ccco2)C(=O)NC1c1ccccc1 (centres undefined),/,/,/,2,/,-16,/,/
CC(=O)N(c1ccccc1)c1c(F)c(F)c(F)c(F)c1F,-16,-2,-7,6,-12,6,/,/
C=C[C@@]1(C)CC(=O)[C@]2(O)[C@@]3(C)[C@@H](O)CCC(C)(C)[C@@H]3[C@H](O)[C@H](OC(C)=O)[C@@]2(C)O1,/,/,-10,/,34*,/,26*,-9
Cc1nn(-c2ccccc2)c(C)c1C=CC(=O)OC(C)C(N)=O (centres undefined),/,/,/,1,/,-7,/,/
NC(=S)N/N=C1\CC(n2nnn(-c3cccc(Cl)c3)c2=S)C2COC1O2 (centres undefined),18,-3,-16,/,28*,/,42*,-4
NC(=O)C1CCN(C(=O)c2cc(-c3ccccc3Cl)nc3ccccc23)CC1,/,/,/,0,43*,5,43*,-5
CNC(=O)c1c(NC(=O)c2ccc(S(=O)(=O)N3CCCCC3)cc2)sc2c1CCN(C(C)C)C2,18,-1,4,3,-55,1,/,/
COc1cccc(N(C(=O)c2snc(C(N)=O)c2N)C(C(=O)NCC2CCCO2)c2cccs2)c1 (centres undefined),12,-3,-10,4,-13,-3,/,/
CCOC(=O)COc1cc(Br)c(/C=N/Nc2ccccc2)cc1OC,31,-5,0,/,61*,/,64*,-8
CCOc1ccc(S(=O)(=O)N2CCN(c3ncccn3)CC2)cc1,30,-4,0,3,13,-2,/,/
COC(=O)C1=C(c2cc3ccccc3s2)CC2CCC1N2C(=O)NC1CC1 (centres undefined),/,/,/,5,/,-7,/,/
CCc1cc2c(=O)c(-c3ccc4c(c3)OCCO4)c(C)oc2cc1OS(C)(=O)=O,18,5,-5,4,31*,4,40*,5
COC(=O)C1=C(c2ccc(-c3ccccc3)c(F)c2)CC2CCC1N2C(=O)NCCc1ccccc1 (centres undefined),/,/,/,-2,/,7,/,/
